# Shown is part of a subset that was picked to be rich in the strongest signals.
# Assays:
# Assay in all cases: glycan array binding signal (z-score within array); higher = stronger binding
# Conditions in all cases: glycan notation: IUPAC condensed, linker removed
# [1] = target: Fuc(a1-2)Gal(b1-3)GalNAc
# In short: (§1)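 The Consortium for Functional Glycomics database supplied 3228 glycan arrays, of which those lacking an available protein sequence were dropped. The binding signal, a within-array Z-score, was averaged across arrays of the same protein sequence and across linkers. Negative scores can be read as non-binding.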
# [2] = target: Fuc(a1-2)[Gal(a1-3)]Gal(b1-3)GlcNAc
# In short: as §1
# [3] = target: Fuc(a1-2)[GalNAc(a1-3)]Gal(b1-4)[Fuc(a1-3)]GlcNAc
# In short: as §1
# [4] = target: Fuc(a1-3)[Gal(b1-4)]GlcNAc(b1-3)Gal(b1-3)[Fuc(a1-4)]GlcNAc
# In short: as §1
# [5] = target: Fuc(a1-3)[Gal(b1-4)]GlcNAc(b1-4)Gal(b1-4)[Fuc(a1-3)]GlcNAc
# In short: as §1
# [6] = target: Fuc(b1-3)GlcNAc
# In short: as §1
# [7] = target: Gal(a1-3)[Gal(a1-4)]Gal(b1-4)GlcNAc
# In short: as §1
# [8] = target: Gal(b1-3)[Fuc(a1-4)]GlcNAc(b1-3)Gal(b1-4)[Fuc(a1-3)]GlcNAc
# In short: as §1
# [9] = target: Gal(b1-4)GalNAc(b1-3)[Fuc(a1-2)]Gal(b1-4)GlcNAc
# In short: as §1
# [10] = target: Gal(b1-4)GlcNAc(b1-3)Gal(b1-4)GlcNAc(b1-3)Gal(b1-4)GlcNAc
# In short: as §1
# [11] = target: Gal(b1-4)GlcNAc(b1-3)[Gal(b1-4)GlcNAc(b1-6)]GalNAc
# In short: as §1
# [12] = target: Gal3S(b1-3)GalNAc
# In short: as §1
# [13] = target: Gal3S(b1-4)Glc6S
# In short: as §1
# [14] = target: Gal3S6S(b1-4)GlcNAc
# In short: as §1
# [15] = target: GalNAc(a1-3)GalNAc
# In short: as §1
# [16] = target: GlcNAc(a1-3)Gal(b1-4)GlcNAc
# In short: as §1
# [17] = target: GlcNAc(b1-3)[GlcNAc(b1-4)][GlcNAc(b1-6)]GlcNAc
# In short: as §1
# [18] = target: Man(a1-2)Man(a1-2)Man(a1-3)[Man(a1-2)Man(a1-3)[Man(a1-2)Man(a1-6)]Man(a1-6)]Man(b1-4)GlcNAc(b1-4)GlcNAc
# In short: as §1
# [19] = target: Neu5Ac(a2-3)Gal(b1-3)GlcNAc(b1-3)Gal(b1-4)GlcNAc
# In short: as §1
# [20] = target: Neu5Ac(a2-3)Gal(b1-4)GlcNAc6S
# In short: as §1
# [21] = target: Neu5Ac(a2-3)[Neu5Ac(a2-6)]GalNAc
# In short: as §1
# [22] = target: Neu5Ac(a2-8)Neu5Ac(a2-8)Neu5Ac(a2-3)[GalNAc(b1-4)]Gal(b1-4)Glc
# In short: as §1
binder,measurement,setting,value
"Tim-4 (Mus musculus), Q6U7R4 (protein) MSKGLLLLWLVTELWWLYLTPAASEDTIIGFLGQPVTLPCHYLSWSQSRNSMCWGKGSCPNSKCNAELLRTDGTRIISRKSTKYTLLGKVQFGEVSLTISNTNRGDSGVYCCRIEVPGWFNDVKKNVRLELRRATTTKKPTTTTRPTTTPYVTTTTPELLPTTVMTTSVLPTTTPPQTLATTAFSTAVTTCPSTTPGSFSQETTKGSAFTTESETLPASNHSQRSMMTISTDIAVLRPTGSNPGILPSTSQLTTQKTTLTTSESLQKTTKSHQINSRQTILIIACCVGFVLMVLLFLAFLLRGKVTGANCLQRHKRPDNTEDSDSVLNDMSHGRDDEDGIFTL",glycan array binding signal (z-score),[1],-0.114
same,glycan array binding signal (z-score),[2],0.285
same,glycan array binding signal (z-score),[3],0.089
same,glycan array binding signal (z-score),[4],0.006
same,glycan array binding signal (z-score),[5],-0.188
same,glycan array binding signal (z-score),[6],-0.139
same,glycan array binding signal (z-score),[7],-0.083
same,glycan array binding signal (z-score),[8],-0.25
same,glycan array binding signal (z-score),[9],-0.661
same,glycan array binding signal (z-score),[10],-0.396
same,glycan array binding signal (z-score),[11],-0.345
same,glycan array binding signal (z-score),[12],2.34
same,glycan array binding signal (z-score),[13],1.82
same,glycan array binding signal (z-score),[14],1.9
same,glycan array binding signal (z-score),[15],-0.157
same,glycan array binding signal (z-score),[16],-0.514
same,glycan array binding signal (z-score),[17],1.75
same,glycan array binding signal (z-score),[18],0.032
same,glycan array binding signal (z-score),[19],-0.953
same,glycan array binding signal (z-score),[20],-0.51
same,glycan array binding signal (z-score),[21],-0.437
same,glycan array binding signal (z-score),[22],1.32
